Drawing on paper PMC11006913, this text covers binding signal for 8 sequences.

Substitutions are numbered along the chain they refer to.

Common to all, as to test: PBM; 200 nM protein, PBS
Holding throughout (conditions): dsDNA, one strand shown

The target of assay [1] is HOXA4 (Homo sapiens, UniProt Q00056 201-287, W262R).
The target of assay [2] is HOXA4 (Homo sapiens, UniProt Q00056 201-287).
Assay [3] concerns the target HOXC9 (Homo sapiens, UniProt P31274 178-260, K195R).
Assay [4] has as its target ALX4 (Homo sapiens, UniProt Q9H161 200-286).
Assay [5] has as its target T1, PAX4 (Homo sapiens, UniProt O43316 9-242, R200K).
T1 sequence: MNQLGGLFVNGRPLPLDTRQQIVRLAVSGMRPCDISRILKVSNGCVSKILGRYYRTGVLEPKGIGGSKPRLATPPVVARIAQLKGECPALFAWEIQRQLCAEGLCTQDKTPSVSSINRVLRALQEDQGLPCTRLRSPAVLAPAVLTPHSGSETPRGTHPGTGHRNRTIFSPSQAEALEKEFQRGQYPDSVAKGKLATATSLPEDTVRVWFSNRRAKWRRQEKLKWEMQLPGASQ

Assay [6] has as its target PRRX1 (Homo sapiens, UniProt P54821 80-166, F113S).
Assay [7] has as its target T2, PAX4 (Homo sapiens, UniProt O43316 9-242).
T2 sequence: T1 sequence with K192R

Assay [8] has as its target ALX4 (Homo sapiens, UniProt Q9H161 200-286, Q225E).
The target of assay [9] is HOXC9 (Homo sapiens, UniProt P31274 178-260).
Sequence of HOXC9 (Homo sapiens, UniProt P31274 178-260) (P31274 178-260): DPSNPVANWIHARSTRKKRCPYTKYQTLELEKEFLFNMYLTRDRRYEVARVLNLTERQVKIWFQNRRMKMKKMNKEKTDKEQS
For assay [10], the target named is ALX1 (Homo sapiens, UniProt Q15699 118-204, L144V).
Sequence of ALX1 (Homo sapiens, UniProt Q15699 118-204, L144V) (Q15699 118-204 L144V): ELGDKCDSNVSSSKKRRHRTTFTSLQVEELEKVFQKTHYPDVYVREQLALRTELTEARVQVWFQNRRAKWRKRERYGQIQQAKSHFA
Assay [11] addresses ALX3 (Homo sapiens, UniProt O95076 139-225, N203Q).
Assay [12] addresses T3, PAX4 (Homo sapiens, UniProt O43316 9-242, R200Q).
T3 sequence: T1 sequence with K192Q

Assay [13] has as its target HOXC9 (Homo sapiens, UniProt P31274 178-260, R193K).
Assay [14] addresses ALX1 (Homo sapiens, UniProt Q15699 118-204, L144R).
In assay [15] the target is T4, PAX4 (Homo sapiens, UniProt O43316 9-242, F177V).
T4 sequence: T1 sequence with F169V, K192R

Assay [16] concerns the target ALX3 (Homo sapiens, UniProt O95076 139-225).
For assay [17], the target named is T5, PAX4 (Homo sapiens, UniProt O43316 9-242, F177Y).
T5 sequence: T1 sequence with F169Y, K192R

Assay [18] deals with PROP1 (Homo sapiens, UniProt O75360 56-141).
Sequence of PROP1 (Homo sapiens, UniProt O75360 56-141) (O75360 56-141): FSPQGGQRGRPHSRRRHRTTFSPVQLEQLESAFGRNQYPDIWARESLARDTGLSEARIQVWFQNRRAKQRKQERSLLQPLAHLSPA
Assay [19] addresses PROP1 (Homo sapiens, UniProt O75360 56-141, R99H).
In assay [20] the target is ALX3 (Homo sapiens, UniProt O95076 139-225, L168Q).
Sequence of ALX3 (Homo sapiens, UniProt O95076 139-225, L168Q) (O95076 139-225 L168Q): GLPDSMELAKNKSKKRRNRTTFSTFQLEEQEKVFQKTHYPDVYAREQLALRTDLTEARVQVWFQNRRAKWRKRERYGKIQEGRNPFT
Assay [21] concerns the target HOXC9 (Homo sapiens, UniProt P31274 178-260, R222W).
The target of assay [22] is ALX3 (Homo sapiens, UniProt O95076 139-225, L168V).
Sequence of ALX3 (Homo sapiens, UniProt O95076 139-225, L168V) (O95076 139-225 L168V): as the sequence (O95076 139-225 L168Q) above, with Q30V counted along it
Assay [23] has as its target PROP1 (Homo sapiens, UniProt O75360 56-141, F88S).
Assay [24] addresses T6, PAX4 (Homo sapiens, UniProt O43316 9-242, R227W).
T6 sequence: T1 sequence with K192R, R219W

For assay [25], the target named is ALX3 (Homo sapiens, UniProt O95076 139-225, N203S).
Sequence of ALX3 (Homo sapiens, UniProt O95076 139-225, N203S) (O95076 139-225 N203S): as the sequence (O95076 139-225 L168Q) above, with Q30L, N65S counted along it
Assay [26] concerns the target PRRX1 (Homo sapiens, UniProt P54821 80-166).
Assay [27] addresses HOXA4 (Homo sapiens, UniProt Q00056 201-287, W262F).
The target in the next assay is T7, NKX2-6 (Homo sapiens, UniProt A6NCS4 118-204, R150C).
T7 sequence: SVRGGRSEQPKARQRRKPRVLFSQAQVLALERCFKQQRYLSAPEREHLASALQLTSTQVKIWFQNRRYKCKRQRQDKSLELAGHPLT

For assay [28], the target named is ALX1 (Homo sapiens, UniProt Q15699 118-204).
Sequence of ALX1 (Homo sapiens, UniProt Q15699 118-204) (Q15699 118-204): as the sequence (Q15699 118-204 L144V) above, with V27L counted along it
Assay [29] deals with MSX2 (Homo sapiens, UniProt P35548 130-214, R199I).
Sequence of MSX2 (Homo sapiens, UniProt P35548 130-214, R199I) (P35548 130-214 R199I): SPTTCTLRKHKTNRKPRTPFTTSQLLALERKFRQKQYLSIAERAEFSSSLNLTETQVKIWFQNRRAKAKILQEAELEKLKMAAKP
For assay [30], the target named is MSX2 (Homo sapiens, UniProt P35548 130-214).
Sequence of MSX2 (Homo sapiens, UniProt P35548 130-214) (P35548 130-214): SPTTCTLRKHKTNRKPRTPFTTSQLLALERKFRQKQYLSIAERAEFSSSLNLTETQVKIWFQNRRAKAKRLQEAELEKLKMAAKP
The target in assay [31] is VAX1 (Homo sapiens, UniProt Q5SQQ9 86-172).
Sequence of VAX1 (Homo sapiens, UniProt Q5SQQ9 86-172) (Q5SQQ9 86-172): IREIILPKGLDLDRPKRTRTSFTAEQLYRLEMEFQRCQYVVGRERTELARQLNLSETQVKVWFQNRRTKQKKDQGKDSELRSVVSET
The target in assay [32] is MSX2 (Homo sapiens, UniProt P35548 130-214, F161Y).
Sequence of MSX2 (Homo sapiens, UniProt P35548 130-214, F161Y) (P35548 130-214 F161Y): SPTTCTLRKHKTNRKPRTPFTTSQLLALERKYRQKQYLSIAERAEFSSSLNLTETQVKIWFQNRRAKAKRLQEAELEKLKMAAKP
Assay [33] has as its target VAX1 (Homo sapiens, UniProt Q5SQQ9 86-172, T142I).
The target of assay [34] is VAX1 (Homo sapiens, UniProt Q5SQQ9 86-172, K157R).
Sequence of VAX1 (Homo sapiens, UniProt Q5SQQ9 86-172, K157R) (Q5SQQ9 86-172 K157R): as the sequence (Q5SQQ9 86-172) above, with K72R counted along it
In assay [35] the target is HOXB6 (Homo sapiens, UniProt P17509 132-218, K202E).
Sequence of HOXB6 (Homo sapiens, UniProt P17509 132-218, K202E) (P17509 132-218 K202E): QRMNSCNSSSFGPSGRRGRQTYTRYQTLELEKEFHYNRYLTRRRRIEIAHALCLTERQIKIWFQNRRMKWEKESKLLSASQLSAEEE
The target of assay [36] is HOXB6 (Homo sapiens, UniProt P17509 132-218).
Sequence of HOXB6 (Homo sapiens, UniProt P17509 132-218) (P17509 132-218): as the sequence (P17509 132-218 K202E) above, with E71K counted along it

Sequence of HOXC9 (Homo sapiens, UniProt P31274 178-260, K195R) (P31274 178-260 K195R): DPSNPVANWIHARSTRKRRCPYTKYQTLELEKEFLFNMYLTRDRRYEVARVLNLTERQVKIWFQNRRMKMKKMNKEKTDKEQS
Sequence of HOXA4 (Homo sapiens, UniProt Q00056 201-287, W262R) (Q00056 201-287 W262R): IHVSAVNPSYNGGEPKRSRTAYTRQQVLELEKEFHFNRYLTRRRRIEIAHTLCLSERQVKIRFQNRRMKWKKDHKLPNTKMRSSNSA
Sequence of HOXA4 (Homo sapiens, UniProt Q00056 201-287) (Q00056 201-287): as the sequence (Q00056 201-287 W262R) above, with R62W counted along it
Sequence of HOXC9 (Homo sapiens, UniProt P31274 178-260, R193K) (P31274 178-260 R193K): as the sequence (P31274 178-260) above, with R16K counted along it
Sequence of HOXC9 (Homo sapiens, UniProt P31274 178-260, R222W) (P31274 178-260 R222W): as the sequence (P31274 178-260) above, with R45W counted along it
Sequence of PRRX1 (Homo sapiens, UniProt P54821 80-166, F113S) (P54821 80-166 F113S): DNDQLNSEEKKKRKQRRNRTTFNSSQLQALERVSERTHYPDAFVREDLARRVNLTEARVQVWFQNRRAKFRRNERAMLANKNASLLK
Sequence of ALX3 (Homo sapiens, UniProt O95076 139-225, N203Q) (O95076 139-225 N203Q): as the sequence (O95076 139-225 L168Q) above, with Q30L, N65Q counted along it
Sequence of ALX1 (Homo sapiens, UniProt Q15699 118-204, L144R) (Q15699 118-204 L144R): as the sequence (Q15699 118-204 L144V) above, with V27R counted along it
Sequence of ALX3 (Homo sapiens, UniProt O95076 139-225) (O95076 139-225): as the sequence (O95076 139-225 L168Q) above, with Q30L counted along it
Sequence of PRRX1 (Homo sapiens, UniProt P54821 80-166) (P54821 80-166): as the sequence (P54821 80-166 F113S) above, with S34F counted along it
Sequence of ALX4 (Homo sapiens, UniProt Q9H161 200-286) (Q9H161 200-286): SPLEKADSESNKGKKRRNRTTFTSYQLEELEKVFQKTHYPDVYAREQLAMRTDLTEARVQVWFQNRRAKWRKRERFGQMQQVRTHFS
Sequence of ALX4 (Homo sapiens, UniProt Q9H161 200-286, Q225E) (Q9H161 200-286 Q225E): as the sequence (Q9H161 200-286) above, with Q26E counted along it
Sequence of HOXA4 (Homo sapiens, UniProt Q00056 201-287, W262F) (Q00056 201-287 W262F): as the sequence (Q00056 201-287 W262R) above, with R62F counted along it
Sequence of VAX1 (Homo sapiens, UniProt Q5SQQ9 86-172, T142I) (Q5SQQ9 86-172 T142I): as the sequence (Q5SQQ9 86-172) above, with T57I counted along it
Sequence of PROP1 (Homo sapiens, UniProt O75360 56-141, R99H) (O75360 56-141 R99H): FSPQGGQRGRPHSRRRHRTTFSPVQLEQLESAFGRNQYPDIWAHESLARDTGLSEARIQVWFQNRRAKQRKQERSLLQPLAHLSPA
Sequence of PROP1 (Homo sapiens, UniProt O75360 56-141, F88S) (O75360 56-141 F88S): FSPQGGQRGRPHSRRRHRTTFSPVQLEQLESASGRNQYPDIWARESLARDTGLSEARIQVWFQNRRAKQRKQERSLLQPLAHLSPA

In the case of ACGTTTAG, the binding signal in the assay with HOXA4 [1] was 10.2 upbm affinity estimate (log intensity, higher = more binding, comparable within an allelic series); in the assay with HOXA4 [2], 11 upbm affinity estimate (log intensity, higher = more binding, comparable within an allelic series).

In the case of TAATTTAA, the binding signal with HOXC9 [3] is 12.2 upbm affinity estimate (log intensity, higher = more binding, comparable within an allelic series); with ALX4 [4] it was 13.7 upbm affinity estimate (log intensity, higher = more binding, comparable within an allelic series); with PAX4 [5], 11.7 upbm affinity estimate (log intensity, higher = more binding, comparable within an allelic series); in the assay with PRRX1 [6], 11.2 upbm affinity estimate (log intensity, higher = more binding, comparable within an allelic series); with PAX4 [7], 12.2 upbm affinity estimate (log intensity, higher = more binding, comparable within an allelic series); with ALX4 [8] it was 12.7 upbm affinity estimate (log intensity, higher = more binding, comparable within an allelic series). Besides, the binding signal in the assay with HOXC9 [9] is 12.2 upbm affinity estimate (log intensity, higher = more binding, comparable within an allelic series); with ALX1 [10] it was 11.4 upbm affinity estimate (log intensity, higher = more binding, comparable within an allelic series); in the assay with ALX3 [11], 8.49 upbm affinity estimate (log intensity, higher = more binding, comparable within an allelic series); in the assay with PAX4 [12], 11.9 upbm affinity estimate (log intensity, higher = more binding, comparable within an allelic series); with HOXC9 [13], 12.2 upbm affinity estimate (log intensity, higher = more binding, comparable within an allelic series); with ALX1 [14], 11.1 upbm affinity estimate (log intensity, higher = more binding, comparable within an allelic series). For the same sequence, the binding signal was 10.6 upbm affinity estimate (log intensity, higher = more binding, comparable within an allelic series) with PAX4 [15]; 12.4 upbm affinity estimate (log intensity, higher = more binding, comparable within an allelic series) in the assay with ALX3 [16]; 11 upbm affinity estimate (log intensity, higher = more binding, comparable within an allelic series) with PAX4 [17]; 11 upbm affinity estimate (log intensity, higher = more binding, comparable within an allelic series) in the assay with PROP1 [18]; 10.6 upbm affinity estimate (log intensity, higher = more binding, comparable within an allelic series) in the assay with PROP1 [19]; 10.2 upbm affinity estimate (log intensity, higher = more binding, comparable within an allelic series) with ALX3 [20]. The binding signal in the assay with HOXC9 [21] is 10.9 upbm affinity estimate (log intensity, higher = more binding, comparable within an allelic series); in the assay with ALX3 [22], 9.7 upbm affinity estimate (log intensity, higher = more binding, comparable within an allelic series); with PROP1 [23] it was 7.76 upbm affinity estimate (log intensity, higher = more binding, comparable within an allelic series); with PAX4 [24], 10.9 upbm affinity estimate (log intensity, higher = more binding, comparable within an allelic series); in the assay with ALX3 [25] it was 8.64 upbm affinity estimate (log intensity, higher = more binding, comparable within an allelic series); with PRRX1 [26] it was 13.3 upbm affinity estimate (log intensity, higher = more binding, comparable within an allelic series).

In the case of AATAGGTG, the binding signal is 10.3 upbm affinity estimate (log intensity, higher = more binding, comparable within an allelic series) with HOXA4 [1]; 11.3 upbm affinity estimate (log intensity, higher = more binding, comparable within an allelic series) in the assay with HOXA4 [2]; 10.3 upbm affinity estimate (log intensity, higher = more binding, comparable within an allelic series) with HOXA4 [27].

For CCGGGAGC, the binding signal in the assay with HOXC9 [3] is 9.52 upbm affinity estimate (log intensity, higher = more binding, comparable within an allelic series); in the assay with PAX4 [5] it was 9.29 upbm affinity estimate (log intensity, higher = more binding, comparable within an allelic series); in the assay with PAX4 [7] it was 9.27 upbm affinity estimate (log intensity, higher = more binding, comparable within an allelic series); with NKX2-6, 9.24 upbm affinity estimate (log intensity, higher = more binding, comparable within an allelic series); with HOXC9 [9] it was 9.61 upbm affinity estimate (log intensity, higher = more binding, comparable within an allelic series); with PAX4 [12], 9.33 upbm affinity estimate (log intensity, higher = more binding, comparable within an allelic series). In addition, the binding signal was 9.49 upbm affinity estimate (log intensity, higher = more binding, comparable within an allelic series) in the assay with HOXC9 [13]; 9.16 upbm affinity estimate (log intensity, higher = more binding, comparable within an allelic series) with PAX4 [15]; 9.2 upbm affinity estimate (log intensity, higher = more binding, comparable within an allelic series) with PAX4 [17]; 9.58 upbm affinity estimate (log intensity, higher = more binding, comparable within an allelic series) with HOXC9 [21]; 9.25 upbm affinity estimate (log intensity, higher = more binding, comparable within an allelic series) with PAX4 [24].

Regarding CAGACGGC, the binding signal with HOXC9 [3] was 9.46 upbm affinity estimate (log intensity, higher = more binding, comparable within an allelic series); with PRRX1 [6], 9.13 upbm affinity estimate (log intensity, higher = more binding, comparable within an allelic series); with HOXC9 [9], 9.65 upbm affinity estimate (log intensity, higher = more binding, comparable within an allelic series); in the assay with ALX1 [10] it was 6.56 upbm affinity estimate (log intensity, higher = more binding, comparable within an allelic series); with HOXC9 [13] it was 9.48 upbm affinity estimate (log intensity, higher = more binding, comparable within an allelic series); with ALX1 [14], 6.52 upbm affinity estimate (log intensity, higher = more binding, comparable within an allelic series). Also, the binding signal is 9.64 upbm affinity estimate (log intensity, higher = more binding, comparable within an allelic series) in the assay with HOXC9 [21]; 6.59 upbm affinity estimate (log intensity, higher = more binding, comparable within an allelic series) in the assay with ALX1 [28]; 9.37 upbm affinity estimate (log intensity, higher = more binding, comparable within an allelic series) in the assay with PRRX1 [26].

With CCGGCTAG, the binding signal in the assay with HOXC9 [3] was 9.47 upbm affinity estimate (log intensity, higher = more binding, comparable within an allelic series); in the assay with ALX4 [4] it was 8.04 upbm affinity estimate (log intensity, higher = more binding, comparable within an allelic series); with ALX4 [8], 8.02 upbm affinity estimate (log intensity, higher = more binding, comparable within an allelic series); with HOXC9 [9] it was 9.55 upbm affinity estimate (log intensity, higher = more binding, comparable within an allelic series); in the assay with MSX2 [29], 9.38 upbm affinity estimate (log intensity, higher = more binding, comparable within an allelic series); with HOXC9 [13] it was 9.53 upbm affinity estimate (log intensity, higher = more binding, comparable within an allelic series). Also, the binding signal in the assay with MSX2 [30] was 9.32 upbm affinity estimate (log intensity, higher = more binding, comparable within an allelic series); with VAX1 [31], 6.74 upbm affinity estimate (log intensity, higher = more binding, comparable within an allelic series); with HOXC9 [21] it was 9.7 upbm affinity estimate (log intensity, higher = more binding, comparable within an allelic series); with MSX2 [32], 9.36 upbm affinity estimate (log intensity, higher = more binding, comparable within an allelic series); with VAX1 [33], 6.97 upbm affinity estimate (log intensity, higher = more binding, comparable within an allelic series); with VAX1 [34], 6.86 upbm affinity estimate (log intensity, higher = more binding, comparable within an allelic series).

As for GTAAATAC, the binding signal in the assay with HOXA4 [1] was 10.3 upbm affinity estimate (log intensity, higher = more binding, comparable within an allelic series); in the assay with HOXA4 [2] it was 11.3 upbm affinity estimate (log intensity, higher = more binding, comparable within an allelic series).

Consider TAAGATGA, for which the binding signal is 10.9 upbm affinity estimate (log intensity, higher = more binding, comparable within an allelic series) with HOXC9 [3]; 9.54 upbm affinity estimate (log intensity, higher = more binding, comparable within an allelic series) with HOXB6 [35]; 10.7 upbm affinity estimate (log intensity, higher = more binding, comparable within an allelic series) with HOXC9 [9]; 8.17 upbm affinity estimate (log intensity, higher = more binding, comparable within an allelic series) with ALX3 [11]; 10.9 upbm affinity estimate (log intensity, higher = more binding, comparable within an allelic series) with HOXC9 [13]; 9.17 upbm affinity estimate (log intensity, higher = more binding, comparable within an allelic series) with ALX3 [16]. In addition, the binding signal with HOXC9 [21] is 10.2 upbm affinity estimate (log intensity, higher = more binding, comparable within an allelic series); with ALX3 [25], 8.25 upbm affinity estimate (log intensity, higher = more binding, comparable within an allelic series); with HOXB6 [36] it was 10.1 upbm affinity estimate (log intensity, higher = more binding, comparable within an allelic series).
